Several values for one entry are separate records, joined by “and”; a condition that tells them apart may be missing. Identical values can stand only once. Inconclusive results are not listed. Entries that show only a call come without a potency. A structure can be active in one record and inactive in another. Activity calls are given as the source filed them. Unless noted, calls follow the shape of the dose curve; as a rule, active = well fitted curve in the direction sought with a large enough effect; inconclusive = small, poorly fitted or top-dose-only effect, or another doubt; inactive = no such curve, though single readings can be large; an effect the other way counts as inactive or inconclusive.
Legend:
[1] = Cellular Toxicity (caspase-3) N2a (AID 665);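 also: compound exposure lasted 16 h at 37 °C before readout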
Method in brief: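 Mouse N2a neuroblastoma cells, 1500 per well, treated 16 h at 37 °C in complete medium; caspase-3/7 activity by Caspase-Glo luminescence after 1 h. Normalized to DMSO and 10 uM staurosporine; AC50 from Hill fits.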

[2] = Cellular Toxicity (caspase-3) NIH 3T3 (AID 666); also: potency is read from the fitted curve at half-maximal effect
Method in brief: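 Mouse NIH 3T3 fibroblasts (1000/well) treated 16 h at 37 C; caspase-3/7 activity measured by Caspase-Glo 3/7 luminescence after 20 min. Normalized to DMSO and 100 uM tamoxifen; AC50 from Hill fits.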

[3] = biological target: Cytochrome P450 3A4 (Homo sapiens) (UniProt P08684); experiment: qHTS Assay for Inhibitors and Substrates of Cytochrome P450 3A4 (AID 884); also: nearly all actives have a fitted effect of over 50% in size; also: potency is read from the fitted curve at half-maximal effect
Method in brief: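 20 nM human CYP3A4 with 25 uM Luciferin-PPXE (at KM) in 200 mM KPO4, preincubated 10 min with compound; NADPH regeneration started a 60 min RT reaction. Luciferin detected by luminescence, normalized to 57 uM ketoconazole as full inhibition.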

[4] = Cellular Toxicity (caspase-3) Renal Proximal Tubule (AID 667);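 also: cells exposed to compound for 16 hours at 37 °C before detection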
Method in brief: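 Luminescent caspase 3/7 signal from peptide-aminoluciferin cleavage measures apoptosis in freshly isolated rat kidney proximal tubule cells after 16 h compound exposure. Concentration-response data are normalized to DMSO and 10 uM staurosporine, and AC50 values come from Hill equation fits.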

[5] = biological target: Cytochrome P450 3A4 (Homo sapiens) (UniProt P08684); experiment: qHTS Assay for Activators of Cytochrome P450 3A4 (AID 885); also: nearly all actives have a fitted effect of over 65% in size; also: potency is read from the fitted curve at half-maximal effect
Method in brief: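 20nM CYP3A4 + 25uM Luciferin-PPXE (=KM), 200mM KPO4; cpd 10 min RT; NADPH regen, 60 min RT; stop w/ detection buffer, 20 min; luminescence. Normalized to 57 uM ketoconazole.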

[6] = biological target: Cytochrome P450 2D6 (Homo sapiens) (UniProt P10635); experiment: qHTS Assay for Inhibitors and Substrates of Cytochrome P450 2D6 (AID 891); also: nearly all actives have a fitted effect of over 60% in size; also: potency is read from the fitted curve at half-maximal effect
Method: NIH Molecular Libraries Screening Centers Network [MLSCN]
NIH Chemical Genomics Center [NCGC]
The P450 gene superfamily is involved in the metabolism and clearance of xenobiotics. This assay used human CYP2D6 to measure the demethylation of ethylene glycol ester of luciferin 6' methyl ether (Luciferin-ME EGE; […]) to luciferin. The luciferin is then measured by luminescence after the addition of a luciferase detection reagent. Luciferin-ME EGE concentration in the assay was equal to its Km for CYP2D6. Inhibitors and some substrates limit the production of luciferin, and decrease measured luminescence.
NCGC Assay Protocol Summary:
Two uL of enzyme and substrate mix (final concentrations: 5nM CYP2D6, 30uM Luciferin-ME EGE, 100mM KPO4) were dispensed into a white, solid bottom 1536-well microtiter plate. 23nL of compound was transferred by a pin tool. The plate was incubated at room temperature for 10 min. Two uL of an NADPH regeneration solution (Promega supplied reagent) was dispensed and the reaction was allowed to continue for 60 min at room temperature. Then the reaction was stopped by reconstituted luciferin detection buffer. After another 20 min of incubation the plate was read on the ViewLux (Perkin Elmer) at 60 sec exposure and 2x2 binning. This protocol was carried out with Promega-Glo reagents and further information can be found at http://www.promega.com/tbs/tb325/tb325.pdf. Data were normalized to the to AC100 inhibition (1.43 uM quinidine).
Keywords: P450, CYP2D6, Luciferase, MLSMR, MLSCN, NIH Roadmap, qHTS, NCGC

[7] = biological target: Cytochrome P450 2C9 (Homo sapiens) (UniProt P11712); experiment: qHTS Assay for Inhibitors and Substrates of Cytochrome P450 2C9 (AID 883); also: nearly all actives have a fitted effect of over 60% in size; also: potency is read from the fitted curve at half-maximal effect
Method in brief: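 Luminescent read-out of deoxyluciferin hydroxylation, normalized to 57uM sulphaphenazole (AC100). Reaction: 10nM enzyme, 100uM Luciferin-H (equal to KM), 25mM KPO4, 10 min compound preincubation, then 60 min with NADPH regeneration, both at 37C.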

[8] = biological target: Guanine nucleotide-binding protein G(i) subunit alpha-1 (Homo sapiens) (UniProt P63096); experiment: qHTS Assay for Inhibitors of RGS12 GoLoco Motif Activity (Green Fluorophore) (AID 879);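 also: negative values mean loss of peptide binding seen as reduced polarization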
Method in brief: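 Fluorescence polarization assay: 50 nM Gαi1 with 10 nM FITC-labeled RGS12 GoLoco peptide in 10 mM Tris pH 7.5, 150 mM NaCl, 0.1 mM GDP, 0.05% NP40, 10 min at room temperature with compound.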

[9] = biological target: Cytochrome P450 2C19 (Homo sapiens) (UniProt P33261); experiment: qHTS Assay for Inhibitors and Substrates of Cytochrome P450 2C19 (AID 899); also: nearly all actives have a fitted effect of over 60% in size; also: potency is read from the fitted curve at half-maximal effect
Method in brief: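 Luminescence readout of luciferin formed from 10uM Luciferin-H EGE (KM level) by 5 nM CYP2C19 in 50mM KPO4. 60 min NADPH-driven reaction at 37C after 10 min compound preincubation; data scaled to 57uM ketoconazole inhibition.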

[10] = qHTS Assay for Identification of Small Molecule Antagonists for NFkB Signaling Pathway (AID 895; active = well fitted inhibition curve with a large enough effect in the signal ratio, with a control signal flat, not every such curve was filed as active; the % refers to the signal ratio)
Method in brief: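 Beta-lactamase reporter read-out (460 and 530 nm emission ratio, 405 nm excitation, 2 hrs substrate loading RT) after 5 hr stimulation with 10 pM TNF alpha in compound-treated NFkB-bla ME-180 cells in low-serum medium.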

Sequence of Cytochrome P450 2C9 (Homo sapiens) (P11712 whole entry, looked up): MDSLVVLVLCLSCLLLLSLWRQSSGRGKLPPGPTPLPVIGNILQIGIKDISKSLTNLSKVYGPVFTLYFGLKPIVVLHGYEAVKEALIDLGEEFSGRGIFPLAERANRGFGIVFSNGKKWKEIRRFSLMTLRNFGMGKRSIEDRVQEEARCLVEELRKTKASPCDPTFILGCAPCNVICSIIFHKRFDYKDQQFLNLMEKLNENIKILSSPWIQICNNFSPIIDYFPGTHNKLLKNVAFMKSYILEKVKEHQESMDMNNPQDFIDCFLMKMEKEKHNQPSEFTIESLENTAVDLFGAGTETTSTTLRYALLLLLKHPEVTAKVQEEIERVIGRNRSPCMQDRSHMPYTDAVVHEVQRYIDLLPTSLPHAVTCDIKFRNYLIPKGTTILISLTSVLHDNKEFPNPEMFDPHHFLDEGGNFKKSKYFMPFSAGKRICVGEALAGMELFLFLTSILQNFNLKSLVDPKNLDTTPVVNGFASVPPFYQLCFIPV
Sequence of Cytochrome P450 2C19 (Homo sapiens) (P33261 whole entry, looked up): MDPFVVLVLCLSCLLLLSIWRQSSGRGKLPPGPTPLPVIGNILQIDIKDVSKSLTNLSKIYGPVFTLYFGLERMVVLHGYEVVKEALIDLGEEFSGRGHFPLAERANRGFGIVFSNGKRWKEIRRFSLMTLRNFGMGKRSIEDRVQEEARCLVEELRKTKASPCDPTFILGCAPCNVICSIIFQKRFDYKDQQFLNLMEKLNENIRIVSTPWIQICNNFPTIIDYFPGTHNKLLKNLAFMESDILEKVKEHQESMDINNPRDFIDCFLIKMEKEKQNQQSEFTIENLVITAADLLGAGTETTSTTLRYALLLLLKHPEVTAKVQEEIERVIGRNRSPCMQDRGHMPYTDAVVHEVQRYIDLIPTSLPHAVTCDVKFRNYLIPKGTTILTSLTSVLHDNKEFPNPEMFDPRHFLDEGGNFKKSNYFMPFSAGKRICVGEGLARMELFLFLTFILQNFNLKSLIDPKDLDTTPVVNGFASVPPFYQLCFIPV
Sequence of Guanine nucleotide-binding protein G(i) subunit alpha-1 (Homo sapiens) (P63096 whole entry, looked up): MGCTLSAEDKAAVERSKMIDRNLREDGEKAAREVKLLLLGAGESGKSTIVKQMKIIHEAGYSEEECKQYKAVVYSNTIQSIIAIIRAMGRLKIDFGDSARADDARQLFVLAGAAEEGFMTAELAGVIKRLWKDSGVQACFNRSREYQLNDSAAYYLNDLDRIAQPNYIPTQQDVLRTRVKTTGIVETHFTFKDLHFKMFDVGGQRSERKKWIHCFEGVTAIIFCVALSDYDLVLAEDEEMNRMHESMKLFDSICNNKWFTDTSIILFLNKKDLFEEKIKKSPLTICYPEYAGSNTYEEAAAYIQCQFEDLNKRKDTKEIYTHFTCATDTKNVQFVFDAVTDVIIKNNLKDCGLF
Sequence of Cytochrome P450 2D6 (Homo sapiens) (P10635 whole entry, looked up): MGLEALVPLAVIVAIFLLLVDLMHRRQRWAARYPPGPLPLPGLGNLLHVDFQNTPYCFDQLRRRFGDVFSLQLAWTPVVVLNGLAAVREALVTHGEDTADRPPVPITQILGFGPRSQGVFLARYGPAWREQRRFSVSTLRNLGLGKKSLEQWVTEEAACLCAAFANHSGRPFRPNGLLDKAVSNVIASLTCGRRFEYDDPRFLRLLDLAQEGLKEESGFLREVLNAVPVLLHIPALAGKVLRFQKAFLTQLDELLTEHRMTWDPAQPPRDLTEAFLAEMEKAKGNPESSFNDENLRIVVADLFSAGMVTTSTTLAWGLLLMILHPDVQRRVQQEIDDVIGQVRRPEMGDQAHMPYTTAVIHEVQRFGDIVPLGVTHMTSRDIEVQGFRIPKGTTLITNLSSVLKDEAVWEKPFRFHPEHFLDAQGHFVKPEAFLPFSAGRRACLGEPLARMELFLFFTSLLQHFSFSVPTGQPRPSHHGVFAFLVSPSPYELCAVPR
Sequence of Cytochrome P450 3A4 (Homo sapiens) (P08684 whole entry, looked up): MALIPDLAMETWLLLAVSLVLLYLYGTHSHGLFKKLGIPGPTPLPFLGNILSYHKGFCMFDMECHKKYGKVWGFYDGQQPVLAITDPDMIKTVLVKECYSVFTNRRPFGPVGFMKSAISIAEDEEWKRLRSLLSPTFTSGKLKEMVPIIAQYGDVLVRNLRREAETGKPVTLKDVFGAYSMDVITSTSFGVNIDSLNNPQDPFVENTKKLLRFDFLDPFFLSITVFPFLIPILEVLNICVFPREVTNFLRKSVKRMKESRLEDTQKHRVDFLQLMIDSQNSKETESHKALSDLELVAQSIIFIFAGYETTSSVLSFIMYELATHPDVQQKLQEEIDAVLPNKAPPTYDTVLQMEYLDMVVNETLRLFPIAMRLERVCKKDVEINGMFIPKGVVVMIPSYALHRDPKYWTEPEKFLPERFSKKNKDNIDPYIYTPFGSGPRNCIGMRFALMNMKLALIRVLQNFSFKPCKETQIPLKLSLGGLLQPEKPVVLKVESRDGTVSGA

## O=C(Oc1ccccc1)c1ccccc1O
[1]
  outcome: inactive
[2]
  Potency: inactive
[3]
  Potency: inactive

## Oc1ccccc1
[1]
  outcome: inactive
[2]
  Potency: inactive
[4]
  outcome: inactive
[3]
  Potency: inactive

## CCCCCCCCCCCCCCCC[n+]1ccccc1
[2]
  Potency: inactive
[4]
  outcome: inactive

## Nc1c2ccccc2nc2ccccc12
[2]
  Potency: 39.8 µM (active)
[4]
  outcome: inactive

## Cc1cc(C(C)(C)C)c(O)c(C(C)(C)C)c1
[1]
  outcome: inactive
[2]
  Potency: inactive
[4]
  outcome: inactive
[3]
  Potency: inactive

## OCc1c[nH]c2ccccc12
[1]
  outcome: inactive
[2]
  Potency: inactive
[4]
  outcome: inactive
[3]
  Potency: inactive

## CC(C)C(C)(C)C(C)(C)C(C)(C)S
[1]
  outcome: inactive
[2]
  Potency: inactive
[4]
  outcome: inactive
[3]
  Potency: inactive

## O=C(NO)c1ccccc1
[1]
  outcome: inactive
[2]
  Potency: inactive
[4]
  outcome: inactive
[3]
  Potency: inactive

## CC(=O)OC/C=C(C)/C=C/C=C(C)/C=C/C1=C(C)CCCC1(C)C
[1]
  outcome: inactive
[2]
  Potency: inactive
[4]
  outcome: inactive

## Cc1ccc(O)cc1
[1]
  outcome: inactive
[2]
  Potency: inactive
[4]
  outcome: inactive

## C1=CC2C3C=CC(C3)C2C1 (stereo not given)
[1]
  outcome: inactive
[2]
  Potency: inactive
[4]
  outcome: inactive
[3]
  Potency: inactive

## CCCCC(CC)COC(=O)c1ccccc1C(=O)O (stereo not given)
[1]
  outcome: inactive
[2]
  Potency: inactive
[4]
  outcome: inactive
[3]
  Potency: inactive

## Nc1ccc(O)cc1
[1]
  outcome: inactive
[2]
  Potency: inactive

## CCCC(=O)c1cc(O)c(O)cc1O
[1]
  outcome: inactive
[2]
  Potency: inactive
[4]
  outcome: inactive
[3]
  Potency: inactive

## CC(C)(C)c1ccc(O)c(O)c1
[1]
  outcome: inactive
[4]
  outcome: inactive
[3]
  Potency: inactive

## O=C(c1ccccc1)c1ccccc1
[1]
  outcome: inactive
[2]
  Potency: inactive
[4]
  outcome: inactive

## Brc1ccccc1-c1ccccc1
[1]
  outcome: inactive
[2]
  Potency: inactive
[4]
  outcome: inactive
[3]
  Potency: inactive

## c1ccc2occc2c1
[1]
  outcome: inactive
[2]
  Potency: inactive
[4]
  outcome: inactive
[3]
  Potency: inactive

## Nc1cccc2c(N)cccc12
[1]
  outcome: inactive
[2]
  Potency: inactive
[4]
  outcome: inactive

## COc1cc(C=O)ccc1O
[1]
  outcome: inactive
[2]
  Potency: inactive
[4]
  outcome: inactive
[3]
  Potency: inactive

## CC(C)(c1ccc(O)cc1)c1ccc(O)cc1
[1]
  outcome: inactive
[2]
  Potency: inactive
[4]
  outcome: inactive
[5]
  Potency: inactive

## OC(CCCN1CCCCC1)(c1ccccc1)c1ccccc1
[6]
  Potency: 0.126 µM (active)

## CCN(CC)CCOc1ccc(/C(=C(\Cl)c2ccccc2)c2ccccc2)cc1
[7]
  Potency: inactive
[3]
  Potency: inactive
[6]
  Potency: 5.01 µM (active)

## CCOC(=O)NNc1nncc2ccccc12
[3]
  Potency: inactive

## Cn1cnc2c(NCc3ccccc3)nc(NCCO)nc21
[8]
  outcome: inactive
[7]
  Potency: inactive
[5]
  Potency: inactive
[6]
  Potency: 3.16 µM (active) and 1.26 µM (active)
[9]
  Potency: inactive

## COC(=O)c1c(Cl)c(Cl)c(C(=O)OC)c(Cl)c1Cl
[3]
  Potency: inactive

## CC(C)N(CCC(=O)c1ccc2ccccc2c1)Cc1ccccc1
[8]
  outcome: inactive
[5]
  Potency: inactive
[6]
  Potency: 2 µM (active)

## O=C(O)Cc1ccc(OCCNC[C@H](O)c2ccccc2)cc1
[3]
  Potency: inactive

## O=C(O)/C=C(\CC(=O)O)C(=O)O
[3]
  Potency: inactive

## Cc1nn(-c2ccccc2)c(C)c1/C=N/N1CCN(Cc2ccccc2)CC1
[3]
  Potency: inactive
[5]
  Potency: 10 µM (active)

## NC(N)=NCCCCN=C(N)N
[8]
  outcome: inactive
[10]
  outcome: inactive

## Brc1ccc([C@H]2CN3CCSC3=N2)cc1
[8]
  outcome: inactive
[5]
  Potency: inactive

## COc1ccccc1N1CCN(CCN2C(=O)CC3(CCCC3)CC2=O)CC1
[8]
  outcome: inactive
[5]
  Potency: inactive

## O=[N+]([O-])c1ccc(-c2nc(-c3ccc(F)cc3)c(-c3ccncc3)[nH]2)cc1
[8]
  outcome: inactive
[3]
  Potency: 0.158 µM (active)
[5]
  Potency: inactive

## Nc1ncnc2nc[nH]c12
[3]
  Potency: inactive

## Cc1ccc2c(Cl)cc(Cl)c(O)c2n1
[3]
  Potency: inactive

## CC(=O)OCC[N+](C)(C)C
[3]
  Potency: inactive

## CN(C(=O)C(Cl)Cl)c1ccc(OC(=O)c2ccco2)cc1
[3]
  Potency: inactive

## O=C1NC(c2cccc([N+](=O)[O-])c2)=CCN1c1ccccc1O
[8]
  outcome: inactive
[7]
  Potency: inactive
[6]
  Potency: inactive
[9]
  Potency: inactive and 6.31 µM (active)

## C[C@@H](C1=C(CCN(C)C)Cc2ccccc21)c1ccccn1
[7]
  Potency: 0.501 µM (active)
[9]
  Potency: 2.51 µM (active)

## C1N2CN3CN1CN(C2)C3
[3]
  Potency: inactive

## CN(C)c1cc2c(Nc3ccc4c(cnn4Cc4ccccc4)c3)ncnc2cn1
[8]
  outcome: inactive
[3]
  Potency: 5.01 µM (active)
[5]
  Potency: inactive

## C[N+](C)(C)CCO
[8]
  outcome: inactive
[3]
  Potency: 31.6 µM (active)
